Among the data in PubChem BioAssay (EPA / NIEHS) are outcome and AC50 values, retold here.

SMILES strings stand for the structures. Inconclusive results are not listed. Calls of active or inactive are those of the source. How the source made its calls, unless noted: active means hit-call score of the fitted dose curve at least 0.9, where 1 is the maximum; inactive means score below 0.9.

In experiment [1] the target is Aryl hydrocarbon receptor (Homo sapiens) (UniProt P35869). Briefly: ATG_Ahr_CIS: Attagene CIS-FACTORIAL HepG2 Assay for human Aryl Hydrocarbon Receptor (Ahr) (AID 2282930). To be noted: HepG2 AhR cis-factorial reporter transcription; actives raise or lower the signal. In outline: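 Values derive from bidirectional fitting against DMSO negative control. Underlying signal: cis-element reporter mRNA in transiently transfected HepG2, harvested 24 h post-dose and measured by RT-PCR plus capillary electrophoresis.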
Chain of Aryl hydrocarbon receptor (Homo sapiens) (P35869 whole entry, looked up): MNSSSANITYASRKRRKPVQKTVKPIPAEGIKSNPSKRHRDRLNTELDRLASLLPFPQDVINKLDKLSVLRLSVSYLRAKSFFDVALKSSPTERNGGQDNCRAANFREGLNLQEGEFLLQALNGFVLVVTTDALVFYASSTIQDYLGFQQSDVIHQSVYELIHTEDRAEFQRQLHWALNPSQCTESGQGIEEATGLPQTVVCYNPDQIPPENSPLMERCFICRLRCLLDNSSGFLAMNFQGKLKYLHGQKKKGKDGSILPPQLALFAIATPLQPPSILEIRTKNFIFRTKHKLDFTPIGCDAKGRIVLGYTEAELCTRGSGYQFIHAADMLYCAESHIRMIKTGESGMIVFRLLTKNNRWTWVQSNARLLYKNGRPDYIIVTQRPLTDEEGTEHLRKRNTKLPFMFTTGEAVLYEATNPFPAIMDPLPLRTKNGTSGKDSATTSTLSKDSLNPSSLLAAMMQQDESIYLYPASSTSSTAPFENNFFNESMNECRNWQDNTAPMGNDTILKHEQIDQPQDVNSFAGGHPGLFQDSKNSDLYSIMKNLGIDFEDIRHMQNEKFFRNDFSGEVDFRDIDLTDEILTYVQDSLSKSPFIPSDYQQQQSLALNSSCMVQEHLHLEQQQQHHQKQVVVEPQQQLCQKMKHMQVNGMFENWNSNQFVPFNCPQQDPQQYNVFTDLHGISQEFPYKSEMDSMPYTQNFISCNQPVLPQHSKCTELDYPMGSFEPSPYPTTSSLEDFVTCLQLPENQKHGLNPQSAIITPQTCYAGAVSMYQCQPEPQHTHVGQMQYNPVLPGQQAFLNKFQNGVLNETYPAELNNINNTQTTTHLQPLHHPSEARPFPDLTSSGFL

Experiment [2] is described as follows: ATG_BRE_CIS: Attagene CIS-FACTORIAL HepG2 Assay for human Bone Morphogenetic Protein (BMP) Response Element (BRE) (AID 2282933). To be noted: HepG2 BMP response element reporter, Attagene transcription factor profiling; actives raise or lower the signal. In outline: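 A HepG2 multiplex reporter system measured inducible reporter mRNA 24 h post-dosing. Detection: RT-PCR, 6-FAM primer extension, HpaI digestion, capillary electrophoresis. Activity fitted bidirectionally relative to DMSO.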

Experiment [3] in a line: ATG_EGR_CIS: Attagene CIS-FACTORIAL HepG2 Assay for human Early Growth Response 1 (EGR1) (AID 2282938). To be noted: HepG2 Attagene CIS-FACTORIAL EGR reporter mRNA; actives raise or lower the signal. The method in brief: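 Cell-based multiplex transcription assay: HepG2 carrying transfected cis-element reporter units, 24 h chemical treatment. Fluorescence from capillary electrophoresis of RT-PCR products gives mRNA levels; fitting is bidirectional relative to DMSO.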

The nature of experiment [4]: ATG_GRE_CIS: Attagene CIS-FACTORIAL HepG2 Assay for human Glucocorticoid Response Elements (GRE) (AID 2282947). To be noted: HepG2 GRE cis-reporter, Attagene multiplex mRNA; actives raise or lower the signal. In outline:
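Cells (HepG2) bearing transfected cis-promoter reporter transcription units were treated with chemical for 24 hours. Reporter mRNA was measured via RT-PCR with capillary electrophoresis, and activity was fitted in both directions relative to DMSO.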

A short description of experiment [5]: ATG_M_06_CIS: Attagene CIS-FACTORIAL HepG2 Assay for M06 Transcription Factor (Internal Marker) (AID 2282950). To be noted: HepG2 Attagene CIS-FACTORIAL M06 internal marker reporter; actives raise or lower the signal. The method in brief:
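Cells (HepG2, transiently carrying cis-driven reporter units) receive chemical for 24 h before RNA isolation. Reporter cDNA is PCR-amplified, FAM-labelled by primer extension, HpaI-digested and sized on a capillary analyser.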

Experiment [6] addresses Hypoxia-inducible factor 1-alpha (Homo sapiens) (UniProt Q16665). The experiment can be described thus: ATG_HIF1a_CIS: Attagene CIS-FACTORIAL HepG2 Assay for human Hypoxia Inducible Factor 1 (HIF1A) (AID 2282951). The note with it: HepG2 Attagene cis-factorial HIF1a reporter transcription; actives raise or lower the signal. The method in brief:
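In this multiplexed cell assay, HepG2 cells bearing transfected cis reporters are dosed for 24 h and reporter mRNA is read by RT-PCR plus capillary electrophoresis; signal increases and decreases are both scored against DMSO.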

A short description of experiment [7]: ATG_MRE_CIS: Attagene CIS-FACTORIAL HepG2 Assay for human Metal Responsive Element (MRE) (AID 2282954). The note with it: HepG2 MRE cis-reporter transcription, Attagene multiplex; actives raise or lower the signal. The method in brief:
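Cells were transfected with cis-promoter reporter transcription units, then dosed for 24 h. RNA was reverse-transcribed, amplified, fluorescently labelled and resolved by capillary electrophoresis, and activity was fitted in both directions relative to DMSO.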

A short description of experiment [8]: ATG_TGFb_CIS: Attagene CIS-FACTORIAL HepG2 Assay for human Transforming Growth Factor (TGF) (AID 2282967). The note with it: HepG2 Attagene CIS TGFb reporter, mRNA transcription; actives raise or lower the signal. The method in brief:
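Liver HepG2 line, cis-factorial reporter panel, 24 h dosing. Quantitation: RT-PCR products labeled with 6-FAM, cut with HpaI, resolved by capillary electrophoresis; DMSO-referenced bidirectional analysis.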

Experiment [9] can be described thus: ATG_VDRE_CIS: Attagene CIS-FACTORIAL HepG2 Assay for human Vitamin D Receptor Element (VDRE) (AID 2282968). To be noted: HepG2 VDRE cis-reporter transcription, actives raise or lower the signal. The method in brief:
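Steps: transfect HepG2 with multiple reporter transcription units; dose chemicals 24 h; isolate RNA; RT-PCR; label with 6-FAM primer extension; HpaI digest; capillary electrophoresis. Curves fitted both directions against DMSO.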

Experiment [10] has as its target Transcriptional activator Myb (Homo sapiens) (UniProt P10242). Briefly: ATG_Myb_CIS: Attagene CIS-FACTORIAL HepG2 Assay for human Myeloblastosis (Myb) Proto-Oncogene Transcription Factor (AID 2282986). The note with it: HepG2 Attagene CIS-FACTORIAL Myb reporter transcription; actives raise or lower the signal. The method in brief: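 Fluorescence signals from capillary electrophoresis of RT-PCR-amplified reporter cDNA give the read-out. Cells: HepG2 transfected with multiple cis-regulated reporter units. Exposure lasts 24 hours; DMSO defines baseline for gain or loss of signal.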

The target of experiment [11] is Myc proto-oncogene protein (Homo sapiens) (UniProt P01106). The experiment can be described thus: ATG_Myc_CIS: Attagene CIS-FACTORIAL HepG2 Assay for human Myelocytomatosis (Myc) Proto-Oncogene Transcription Factor (AID 2282990). The note with it: HepG2, Attagene cis-reporter transcription factor activity; actives raise or lower the signal. The method in brief:
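Multiplexed cis-reporter transcription in HepG2 cells after 24 h chemical treatment. Reporter mRNA measured by RT-PCR and capillary electrophoresis fluorescence; activity fitted bidirectionally against DMSO control.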

The nature of experiment [12]: ATG_NF_kB_CIS: Attagene CIS-FACTORIAL HepG2 Assay for human Nuclear Factor Kappa B (NF-kB) (AID 2282991). To be noted: HepG2 Attagene cis-factorial NF-kB reporter mRNA; actives raise or lower the signal. In outline: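 HepG2, transient multi-reporter transfection, cis promoter elements (endogenous TFs). 24 h exposure. Total RNA → RT → PCR → 6-FAM label → HpaI → CE. Gain/loss vs DMSO.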

A short description of experiment [13]: ATG_NRF2_ARE_CIS: Attagene CIS-FACTORIAL HepG2 Assay for human Nuclear Factor Erythroid 2 Related Factor 2 (NFR2) response to Antioxidant Response Elements (ARE) (AID 2282992). To be noted: HepG2 Attagene ARE/NRF2 reporter, transcription factor activity; actives raise or lower the signal. In outline:
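Fluorescence intensity of reporter-specific cDNA fragments, separated by capillary electrophoresis, reflects mRNA induction in transfected HepG2 cells at 24 h. Activity is fitted bidirectionally, DMSO serving as baseline.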

Experiment [14] can be described thus: ATG_Oct_MLP_CIS: Attagene CIS-FACTORIAL HepG2 Assay for human Octamer-Binding Transcription Factor (Oct) (AID 2282993). To be noted: HepG2 Attagene cis-factorial Oct reporter, mRNA; actives raise or lower the signal. The method in brief: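 Using HepG2 cells bearing transfected cis-reporter constructs, mRNA induction was read after 24 h by fluorescent RT-PCR and capillary electrophoresis, with DMSO defining baseline for gain- or loss-of-signal fits.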

In experiment [15] the target is Cellular tumor antigen p53 (Homo sapiens) (UniProt P04637). Briefly: ATG_p53_CIS: Attagene CIS-FACTORIAL HepG2 Assay for human p53 Transcription Factor (AID 2282994). The note with it: HepG2 p53 cis-element reporter, Attagene mRNA; actives raise or lower the signal. The method in brief: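 Transiently transfected HepG2 (multiple cis reporter transcription units); exposure 24 h; reporter RNA via RT-PCR, 6-FAM extension, 2 h HpaI digest at 37 C, CE detection; DMSO baseline.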
Chain of Cellular tumor antigen p53 (Homo sapiens) (P04637 whole entry, looked up): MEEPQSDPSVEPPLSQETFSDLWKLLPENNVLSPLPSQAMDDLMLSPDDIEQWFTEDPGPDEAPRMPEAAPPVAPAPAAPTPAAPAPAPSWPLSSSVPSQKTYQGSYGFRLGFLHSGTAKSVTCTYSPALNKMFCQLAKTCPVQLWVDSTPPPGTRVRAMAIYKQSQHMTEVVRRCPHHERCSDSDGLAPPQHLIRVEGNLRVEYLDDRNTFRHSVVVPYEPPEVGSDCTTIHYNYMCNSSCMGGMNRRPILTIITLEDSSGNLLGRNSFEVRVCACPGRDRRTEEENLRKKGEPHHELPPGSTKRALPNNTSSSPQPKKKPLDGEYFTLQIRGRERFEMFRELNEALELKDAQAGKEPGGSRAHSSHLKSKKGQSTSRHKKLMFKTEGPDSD

Experiment [16] concerns the target Nuclear receptor subfamily 1 group I member 2 (Homo sapiens) (UniProt O75469). Briefly: ATG_PXR_TRANS: Attagene TRANS-FACTORIAL HepG2 Assay for human Pregnane X Receptor (PXR) (AID 2283008; active means hit-call score of the fitted dose curve at least 0.9, where 1 is the maximum). The method in brief:
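Transient HepG2 transfectants carrying multiplexed reporter transcription units; PXR activity read through a Gal4 chimera. 24 h exposure. RT-PCR/CE fluorescence; upward curve fit referenced to DMSO.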

Experiment [17] is described as follows: ATG_XTT_Cytotoxicity: Cytotoxicity Assessment in the Attagene TRANS-FACTORIAL HepG2 Assay (AID 2283584; active means hit-call score of the fitted dose curve at least 0.9, where 1 is the maximum). In outline: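 Viability endpoint from XTT after 24 h chemical exposure of reporter-transfected human HepG2 liver cells; signal loss fitted relative to DMSO negative control.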
Experiment [18] is described as follows: ATG_M_61_CIS: Attagene CIS-FACTORIAL HepG2 Assay for M61 Transcription Factor (Internal Marker) (AID 2282937). To be noted: HepG2 Attagene CIS-FACTORIAL M61 internal marker reporter; actives raise or lower the signal. The method in brief: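 Fluorescence from labelled cDNA fragments, separated by capillary electrophoresis, quantifies reporter induction. HepG2 cells bearing transiently transfected cis-promoter MRTUs were incubated with test chemical for 24 h; DMSO defined baseline for gain/loss fitting.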

The target in experiment [19] is Nuclear respiratory factor 1 (Homo sapiens) (UniProt Q16656). The experiment can be described thus: ATG_NRF1_CIS: Attagene CIS-FACTORIAL HepG2 Assay for human Nuclear Respiratory Factor 1 (NRF1) Orphan Gene (AID 2282987). The note with it: HepG2 NRF1 cis-element reporter, Attagene multiplex; actives raise or lower the signal. The method in brief:
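Transcriptional reporter readout, one component of a 52-endpoint multiplexed HepG2 panel. Exposure 24 h; mRNA detected via RT-PCR and fluorescent capillary electrophoresis; fitting in both directions against DMSO.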

Experiment [20] is described as follows: ATG_NFI_CIS: Attagene CIS-FACTORIAL HepG2 Assay for human Nuclear Factor I (NFI) (AID 2282989). The note with it: HepG2 cis-regulatory reporter, NFI response element transcription; actives raise or lower the signal. The method in brief: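 Transfected HepG2 liver cells, exposed 24 h, supplied total RNA for oligo(dT) reverse transcription and reporter-specific PCR. Labelled, HpaI-cut fragments were sized by capillary electrophoresis; DMSO set the baseline for bidirectional fitting.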

Chain of Transcriptional activator Myb (Homo sapiens) (P10242 whole entry, looked up): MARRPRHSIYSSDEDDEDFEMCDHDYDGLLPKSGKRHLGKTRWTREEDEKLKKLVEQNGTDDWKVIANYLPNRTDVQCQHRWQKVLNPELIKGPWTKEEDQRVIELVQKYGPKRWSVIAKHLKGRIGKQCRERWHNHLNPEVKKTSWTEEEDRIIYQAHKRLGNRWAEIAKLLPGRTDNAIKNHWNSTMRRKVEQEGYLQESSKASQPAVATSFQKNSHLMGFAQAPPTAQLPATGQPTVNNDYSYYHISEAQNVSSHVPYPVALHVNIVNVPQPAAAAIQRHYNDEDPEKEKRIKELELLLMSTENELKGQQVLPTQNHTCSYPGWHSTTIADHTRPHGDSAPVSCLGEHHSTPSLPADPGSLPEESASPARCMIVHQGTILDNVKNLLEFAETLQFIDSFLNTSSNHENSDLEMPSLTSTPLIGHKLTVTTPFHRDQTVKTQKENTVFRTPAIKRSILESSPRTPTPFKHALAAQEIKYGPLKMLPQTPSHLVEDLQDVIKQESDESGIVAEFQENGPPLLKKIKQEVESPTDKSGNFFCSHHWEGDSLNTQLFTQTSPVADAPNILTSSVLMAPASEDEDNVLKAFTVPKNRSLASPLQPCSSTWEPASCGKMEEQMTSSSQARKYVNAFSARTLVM
Chain of Nuclear receptor subfamily 1 group I member 2 (Homo sapiens) (O75469 whole entry, looked up, the tested form may be a part): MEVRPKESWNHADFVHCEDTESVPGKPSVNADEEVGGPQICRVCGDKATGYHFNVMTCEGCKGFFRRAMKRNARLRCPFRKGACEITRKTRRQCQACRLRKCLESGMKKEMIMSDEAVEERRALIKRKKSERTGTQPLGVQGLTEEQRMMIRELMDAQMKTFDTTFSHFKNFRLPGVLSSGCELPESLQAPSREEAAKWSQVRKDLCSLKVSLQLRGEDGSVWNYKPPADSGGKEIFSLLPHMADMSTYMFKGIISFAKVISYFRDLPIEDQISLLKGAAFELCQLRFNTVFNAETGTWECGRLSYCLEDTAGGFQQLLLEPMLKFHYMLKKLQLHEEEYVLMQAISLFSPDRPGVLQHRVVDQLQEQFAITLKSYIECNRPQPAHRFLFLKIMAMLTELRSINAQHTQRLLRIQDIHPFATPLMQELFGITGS
Chain of Hypoxia-inducible factor 1-alpha (Homo sapiens) (Q16665 whole entry, looked up): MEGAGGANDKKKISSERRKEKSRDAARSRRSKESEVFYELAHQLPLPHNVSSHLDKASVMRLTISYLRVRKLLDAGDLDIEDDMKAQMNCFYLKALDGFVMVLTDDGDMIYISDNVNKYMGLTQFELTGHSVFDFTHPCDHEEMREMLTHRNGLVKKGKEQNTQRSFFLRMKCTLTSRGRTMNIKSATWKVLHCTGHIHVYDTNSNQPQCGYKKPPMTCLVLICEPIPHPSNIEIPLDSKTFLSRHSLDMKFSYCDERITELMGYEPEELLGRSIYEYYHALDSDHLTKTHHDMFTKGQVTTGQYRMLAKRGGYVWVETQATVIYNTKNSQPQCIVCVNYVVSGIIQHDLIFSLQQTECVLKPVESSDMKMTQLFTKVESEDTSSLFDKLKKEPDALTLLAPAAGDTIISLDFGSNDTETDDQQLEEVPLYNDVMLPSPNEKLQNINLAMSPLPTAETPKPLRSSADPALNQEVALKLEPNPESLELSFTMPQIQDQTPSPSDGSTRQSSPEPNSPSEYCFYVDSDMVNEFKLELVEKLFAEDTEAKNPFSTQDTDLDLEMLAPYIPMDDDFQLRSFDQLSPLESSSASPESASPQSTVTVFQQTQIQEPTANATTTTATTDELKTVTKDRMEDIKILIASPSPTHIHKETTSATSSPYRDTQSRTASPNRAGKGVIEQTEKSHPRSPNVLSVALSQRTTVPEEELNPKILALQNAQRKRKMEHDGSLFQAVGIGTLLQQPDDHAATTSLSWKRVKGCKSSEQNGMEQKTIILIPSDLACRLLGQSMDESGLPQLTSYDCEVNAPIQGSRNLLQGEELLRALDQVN
Chain of Nuclear respiratory factor 1 (Homo sapiens) (Q16656 whole entry, looked up): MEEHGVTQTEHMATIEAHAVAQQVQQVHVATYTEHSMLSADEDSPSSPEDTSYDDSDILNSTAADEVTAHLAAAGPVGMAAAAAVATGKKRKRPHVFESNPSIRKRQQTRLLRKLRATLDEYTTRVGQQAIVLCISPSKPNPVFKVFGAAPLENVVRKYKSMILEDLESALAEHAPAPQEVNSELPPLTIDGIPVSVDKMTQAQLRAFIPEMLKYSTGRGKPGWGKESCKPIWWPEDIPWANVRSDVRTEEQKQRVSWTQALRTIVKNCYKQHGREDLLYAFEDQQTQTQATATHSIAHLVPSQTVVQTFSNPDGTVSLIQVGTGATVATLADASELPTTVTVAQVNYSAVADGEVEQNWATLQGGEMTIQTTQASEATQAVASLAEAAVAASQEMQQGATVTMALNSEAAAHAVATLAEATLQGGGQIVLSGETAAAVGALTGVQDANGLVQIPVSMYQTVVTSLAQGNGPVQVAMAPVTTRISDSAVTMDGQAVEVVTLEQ
Chain of Myc proto-oncogene protein (Homo sapiens) (P01106 whole entry, looked up): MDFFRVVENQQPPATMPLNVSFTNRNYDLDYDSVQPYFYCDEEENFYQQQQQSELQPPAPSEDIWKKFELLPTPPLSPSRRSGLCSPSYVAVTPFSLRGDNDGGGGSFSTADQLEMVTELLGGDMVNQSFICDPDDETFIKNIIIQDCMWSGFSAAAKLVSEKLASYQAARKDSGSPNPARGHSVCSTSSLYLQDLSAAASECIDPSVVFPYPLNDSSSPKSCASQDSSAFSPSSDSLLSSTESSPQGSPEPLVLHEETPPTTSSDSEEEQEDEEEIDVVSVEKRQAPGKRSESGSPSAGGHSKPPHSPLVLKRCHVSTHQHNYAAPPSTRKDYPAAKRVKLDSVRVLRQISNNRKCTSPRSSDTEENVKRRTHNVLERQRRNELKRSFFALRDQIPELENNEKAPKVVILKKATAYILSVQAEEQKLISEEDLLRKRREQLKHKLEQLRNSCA

For the compound `N#Cc1cc(I)c(O)c(I)c1`, the call in [1], in experiment [2], in experiment [3], in experiment [4], in [5] and in experiment [6] was inactive. For the same compound, the outcome in experiment [7], in [8], in experiment [10], in [11], in experiment [12] and in experiment [15] was inactive. Moreover, the result in experiment [16] and in experiment [17] was inactive. Moreover, the AC50 is 30.8 µM (active) in experiment [9], 28.3 µM (active) in experiment [13] and 39.3 µM (active) in experiment [14].
Take `CCC(C)(C)O`: the call in experiment [1], in experiment [2], in experiment [18], in [3], in experiment [4] and in experiment [5] was inactive. The outcome in [6], in [7], in experiment [8], in [9], in [10] and in experiment [19] was inactive. Moreover, the outcome in experiment [20], in [11], in experiment [13], in [14], in experiment [16] and in experiment [17] was inactive.
Take `CCN(CC)C(=S)S`: the result in experiment [1], in experiment [2], in experiment [18], in experiment [3], in [4] and in experiment [5] was inactive. Besides, the outcome in experiment [6], in [9], in experiment [10], in experiment [19], in experiment [20] and in experiment [11] was inactive. Also, the compound was called inactive in [12] and in [14]. Moreover, the values for the AC50 in [7], in experiment [13] and in experiment [16] were 71.9 µM (active), 27.8 µM (active) and 3.68 µM (active), respectively.
On to `C[N+](=O)[O-]`, for which the call in [1], in experiment [2], in experiment [4], in experiment [6], in [7] and in [8] was inactive. The compound was classed as inactive in experiment [9], in experiment [10], in experiment [19], in [20], in experiment [11] and in [12]. Moreover, the outcome in experiment [13], in [14] and in [15] was inactive.
`CC1(C)CC(=O)CC(C)(C)N1[O]`: the outcome in experiment [1], in [18], in [3], in experiment [6], in experiment [7] and in experiment [8] was inactive. In addition, the compound was called inactive in [9], in experiment [10], in experiment [19], in [20], in [11] and in experiment [12]. Further, the compound was called inactive in [14], in [15], in [16] and in [17]. For the same compound, the AC50 in experiment [13] was 19.8 µM (active).

Usually AC50 stands for the concentration at which the activity in the assay is half-maximal.
